Results taken from PubChem BioAssay AID651610 (Broad Institute, 2012).
Screen size: about 360,000 compounds; about 3,900 (1.1%) were called active. This excerpt belongs to a sample that is enriched for actives. Unmarked numbers belong to inactive results.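 Rule for the calls: active = mean replicate inhibition score of at least 50 and every replicate individually at or above 50; inconclusive = only one of the two criteria met; inactive = mean below 50 and not all replicates reaching 50.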

Assay: blockers of JRFL envelope-mediated fusion – HeLa-JRFL effector, CEM21 target cells, luciferase, primary screen (AID 651610);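 note: 0% = plate neutral controls and 100% = maraviroc near 300 nM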
Conditions: HeLa-JRFL Env/CEM21 cell fusion, active compounds read high; at 16.7 µM unless noted

Row | Compound | inhibition
1 | Cc1ccc(S(=O)(=O)N(C)C[C@H]2Oc3ccc(NC(=O)CCC(F)(F)F)cc3C(=O)N([C@@H](C)CO)C[C@H]2C)cc1 | 9.23%
2 | NC(Cc1ccc(F)cc1)c1csc(Nc2nncc3ccccc23)n1 (stereo not drawn) | 58.7% [at 12.3 µM] (active)
3 | CCc1ccc(N(CC(=O)NCc2cccnc2)S(=O)(=O)c2ccccc2)cc1 | 10.5% [at 12.3 µM]
4 | O=C(C[C@@H]1CC[C@H]2NC[C@H](O)COC[C@@H]2O1)NCCN1CCCCC1 | -8.63%
5 | O=C(NCC[C@H]1CC[C@@H](NC(=O)C2CC2)[C@H](CO)O1)c1ccc(F)cc1 | 13.4%
6 | COc1ccc(C(CNC(=O)COc2ccccc2OC)N2CCCCC2)cc1 (stereo not drawn) | 1.58% [at 12.3 µM]
7 | CCOC(=O)C1=C(CN2CCc3ccccc32)NC(=O)NC1c1cc(C)ccc1C (stereo not drawn) | -13.6% [at 12.3 µM]
8 | CO[C@@H]1CN(C)C(=O)c2ccc(NC(=O)c3ccc(F)cc3)cc2OC[C@H](C)NC[C@@H]1C | -0.21%
9 | Cn1c(=O)c2c(nc(NCCc3ccccc3)n2Cc2ccccc2)n(C)c1=O | 86.6% [at 12.3 µM] (active)
10 | CC(C)NC(=O)N(C)C[C@@H]1OCCCC[C@@H](C)Oc2ccc(NC(=O)NC3CCCCC3)cc2C(=O)N([C@@H](C)CO)C[C@@H]1C | -9.6%
11 | COc1ccc2c3c([nH]c2c1)[C@H](CO)N(C(=O)Nc1ccc(F)cc1)CC31CN(S(=O)(=O)c2cccc(F)c2)C1 | -38.9%
12 | C[C@H]1CN([C@@H](C)CO)C(=O)Cc2cc(NS(=O)(=O)c3ccc(F)cc3)ccc2O[C@H]1CN(C)Cc1ccc(C(F)(F)F)cc1 | -1.59%
13 | C[C@H](O)C#Cc1cnc2c(c1)C(=O)N([C@@H](C)CO)C[C@H](C)[C@@H](CN(C)C(=O)c1ccncc1)O2 | -14.6%
14 | COc1cccc(S(=O)(=O)N(C)C[C@@H]2Oc3cc(C#CCN(C)C)ccc3S(=O)(=O)N([C@@H](C)CO)C[C@@H]2C)c1 | -11.4%
15 | CC(Nc1ccc([N+](=O)[O-])cc1[N+](=O)[O-])c1ccccc1 (stereo not drawn) | -0.676% [at 12.3 µM]
16 | CCOC(=O)C1=C(c2ccccc2)NC(=O)NC1c1cc(OCC)c(O)c([N+](=O)[O-])c1 (stereo not drawn) | -15.8% [at 12.3 µM]
17 | C[C@@H]1CN([C@@H](C)CO)C(=O)c2cc(NS(=O)(=O)c3cccs3)ccc2O[C@H]1CN(C)CC1CCCCC1 | -17.2%
18 | CO[C@H]1CN(C)C(=O)c2ccc(NC(=O)C3CC3)cc2OC[C@@H](C)N(C(=O)c2ccccn2)C[C@@H]1C | 3.53%
19 | COc1ccc2c3c([nH]c2c1)[C@H](CO)N(C(=O)Nc1cccc(F)c1)CC31CCN(S(=O)(=O)c2ccccc2)CC1 | 92.2% (active)
20 | O=C(Nc1ccn(CCCNCc2ccc3[nH]ccc3c2)c(=O)n1)OCc1ccccc1 | 1.22% [at 12.3 µM]
21 | Nc1ccn(CC(=O)N2CCN(c3ccccn3)CC2)c(=O)n1 | 15.1% [at 12.3 µM]
22 | COc1ccc(S(=O)(=O)N(C)C[C@H]2Oc3ccc(NC(=O)Nc4ccccc4)cc3CC(=O)N([C@H](C)CO)C[C@@H]2C)cc1 | -2.93%
23 | CC1(C(=O)NCc2ccc3c(c2)OCO3)CCN1C(=O)Cc1cccc2ccccc12 (stereo not drawn) | -2.06% [at 12.3 µM]
24 | COc1cc(/C=C(/NC(=O)c2ccc(Cl)cc2Cl)C(=O)O)cc(OC)c1OC | 4.88% [at 12.3 µM]
25 | CCOC(=O)C1Cn2c(nc3c(c2=O)C(C)(CC)Cc2ccccc2-3)S1 (stereo not drawn) | -68.6% [at 12.3 µM]

Row | Compound | inhibition
26 | Cc1ccc(S(=O)(=O)Nc2cccc3c2O[C@@H](CN(C)C(=O)Nc2ccccc2)[C@H](C)CN([C@@H](C)CO)C3=O)cc1 | 8.55%
27 | C[C@H](CO)N1C[C@H](C)[C@H](CN(C)C(=O)Nc2ccc(F)cc2)Oc2c(NC(=O)c3cnccn3)cccc2C1=O | 30.7%
28 | COc1ccccc1S(=O)(=O)N[C@@H]1CC[C@@H](CCNC(=O)C2CCCCC2)O[C@@H]1CO | -6.59%
29 | Cc1noc(C)c1NC(=O)N(C)C[C@@H]1OCCCC[C@@H](C)Oc2ccc(NC(=O)C3CCCCC3)cc2C(=O)N([C@H](C)CO)C[C@@H]1C | -14%
30 | CCN(CC)CCN(C(=O)c1cc(Cl)sc1Cl)c1nc2cc3c(cc2s1)OCO3 | 71.9% [at 12.3 µM] (active)
31 | COc1ccccc1CNC(=O)C[C@H]1C[C@@H]2c3cc(NC(=O)c4ccc5c(c4)OCO5)ccc3O[C@@H]2[C@H](CO)O1 | 4.06%
32 | C[C@@H]1CN([C@@H](C)CO)C(=O)c2cc(NC(=O)Cc3ccccc3)ccc2O[C@@H](C)CCCCO[C@@H]1CN(C)C(=O)Nc1ccccc1 | 34.3%
33 | CCNC(=O)c1cc2c(c(-c3cccc(C4=CCCC4)c3)n1)[C@H](CCO)N([S@@](=O)C(C)(C)C)C2 | -0.132%
34 | C[C@@H](NC(=O)C[C@@H]1CC[C@@H](NC(=O)C2CCOCC2)[C@@H](CO)O1)c1ccccc1 | -27.6%
35 | O=C(NCC[C@H]1CC[C@@H](NC(=O)C2CCCCC2)[C@@H](CO)O1)c1ccc(F)cc1 | -1.25%
36 | O=C(Nc1ccc(N2CCN(C(=O)c3ccccc3)CC2)c(Cl)c1)c1cccnc1 | 86.4% [at 12.3 µM] (active)
37 | CCCCC[C@@H]1C=C(C(=O)OCC)[C@H](c2ccccc2)N1S(=O)(=O)c1ccc(C)cc1 | -5.02% [at 12.3 µM]
38 | CCCCn1nc(C(=O)Nc2ccc(S(=O)(=O)Nc3ncccn3)cc2)c2ccccc2c1=O | 3.69% [at 12.3 µM]
39 | O=C(C[C@H]1CC[C@H]2[C@@H](COC[C@@H](O)CN2Cc2nccs2)O1)NCc1ccccc1Cl | 6.96%
40 | O=C(CC(O)(C(F)(F)F)C(F)(F)F)Nc1ccc(Cl)c(Cl)c1 | 109% [at 12.3 µM] (active)
41 | COc1ccccc1C(=O)COC(=O)CNS(=O)(=O)c1ccc(NC(C)=O)cc1 | -8.08% [at 12.3 µM]
42 | C[C@H](CO)N1C[C@H](C)[C@H](CN(C)Cc2ccc(C(F)(F)F)cc2)OCCCC[C@H](C)Oc2ccc(NS(=O)(=O)c3ccc(Cl)cc3)cc2C1=O | 18.4%
43 | O=C(CN1C(=O)c2ccccc2S1(=O)=O)N1CCc2ccccc21 | 63.8% [at 12.3 µM] (active)
44 | COC(=O)C1CCN(C(=O)COC(=O)c2cc(S(=O)(=O)N3CCOCC3)ccc2C)CC1 | 72.4% [at 12.3 µM] (active)
45 | C[C@@H]1CN([C@H](C)CO)C(=O)c2cccc(NS(=O)(=O)c3ccc(Cl)cc3)c2O[C@@H]1CN(C)Cc1ccc(Cl)c(Cl)c1 | 74.9% (active)
46 | Cc1noc(C)c1NC(=O)N(C)C[C@@H]1OCCCC[C@H](C)Oc2ccc(NC(=O)c3ccccc3)cc2C(=O)N([C@@H](C)CO)C[C@@H]1C | 18.4%
47 | O=C(CN1CCOCC1)Nc1ccc(NC(=O)CN2CCOCC2)c(Cl)c1 | -13.8% [at 12.3 µM]
48 | N#C[C@H]1[C@H](c2ccc(-c3ccccc3)cc2)[C@@H](CO)N1C(=O)Cc1ccccc1 | -31.2%
49 | COc1ccc(CN(C)C[C@@H]2OCCCC[C@@H](C)Oc3ccc(NC(=O)Nc4ccc(OC)cc4)cc3C(=O)N([C@@H](C)CO)C[C@@H]2C)cc1 | -18.5%
50 | C[C@H]1CN([C@@H](C)CO)C(=O)c2cccc(NC(=O)Nc3ccc(C(F)(F)F)cc3)c2O[C@H]1CN(C)S(=O)(=O)c1ccccc1 | 69.3% (active)

Row | Compound | inhibition
51 | COc1ccccc1-c1c(C#N)c(N)nc2c1CCC2 | 24% [at 12.3 µM]
52 | Cc1ccc2nc(-c3ccc(Br)cc3)cn2c1 | 34.5% [at 12.3 µM]
53 | CC(=O)c1ccc(-c2nnc(CCC(=O)N(C)Cc3cnc4ccccn34)o2)s1 | 0.752% [at 12.3 µM]
54 | CCC(=O)N1C[C@H](C)[C@@H](OC)CN(C)C(=O)c2cc(NC(=O)c3cnccn3)ccc2OC[C@@H]1C | -0.896%
55 | CCOC(=O)c1c(NC(=O)C(C)Sc2c[nH]c3ccccc23)sc2c1CCC2 (stereo not drawn) | 67% [at 12.3 µM] (active)
56 | C[C@@H]1CN([C@@H](C)CO)C(=O)Cc2cc(NS(=O)(=O)c3ccc(Cl)cc3)ccc2O[C@H]1CN(C)Cc1ccc(C(F)(F)F)cc1 | 77.5% (active)
57 | C[C@H]1CN([C@@H](C)CO)C(=O)c2cccc(NS(=O)(=O)c3ccc(F)cc3)c2O[C@@H]1CN(C)CC1CC1 | -1.23%
58 | C[C@@H]1CCCCO[C@H](CN(C)Cc2ccc3c(c2)OCO3)[C@@H](C)CN([C@H](C)CO)C(=O)c2cc(N(C)C)ccc2O1 | -11.2%
59 | COc1cccc2c1C(=O)c1c(O)c3c(c(O)c1C2=O)CC(O)(C(C)=NNC(=O)c1ccc(Cl)c(Cl)c1)CC3OC1CC(N)C(O)C(C)O1 (stereo not drawn) | 86% [at 12.3 µM] (active)
60 | O=C(COC(=O)c1ncc(Cl)c(Cl)c1Cl)NCc1cccs1 | 80.8% [at 12.3 µM] (active)
61 | Cn1c2ccccc2c2c(C(=O)N3CCN(c4ccc(F)cc4)CC3)cn(C3CCCC3)c(=O)c21 | 67.5% [at 12.3 µM] (active)
62 | CC(=O)Nc1ccc(S(=O)(=O)N2CCN(C3CCCCCCC3)CC2)cc1 | -36.4% [at 12.3 µM]
63 | O=C(COC(=O)c1ncc(Cl)c(Cl)c1Cl)NCc1ccccc1 | -4.53% [at 12.3 µM]
64 | O=C(NCc1ccco1)c1ccc(Cn2c(=O)c3sccc3n(Cc3ccc(F)cc3)c2=O)cc1 | 78.1% [at 12.3 µM] (active)
65 | O=S1(=O)c2c(cccc2N2CCCC2)O[C@H](COCc2ccccc2)CN1C1CC1 | -8.42% [at 12.3 µM]
66 | CCc1ccc(CN(C)Cc2nc(Cc3ccccc3)no2)nc1 | 9.8% [at 12.3 µM]
67 | COc1ccc(CC(N)c2csc(NC(=O)Cc3ccccc3)n2)cc1 (stereo not drawn) | -13.2% [at 12.3 µM]
68 | COc1ccccc1-c1ccc2c(c1)O[C@@H](CN(C)C(=O)Nc1ccccc1)[C@H](C)CN([C@@H](C)CO)S2(=O)=O | -37.6%
69 | COc1ccc(S(=O)(=O)N(C)C[C@H]2OCCCC[C@@H](C)Oc3ccc(NC(=O)c4ccncc4)cc3C(=O)N([C@H](C)CO)C[C@@H]2C)cc1 | 13.6%
70 | CN1CCN(S(=O)(=O)c2cccc(C(=O)N3CCc4ccccc43)c2)CC1 | -15.7% [at 12.3 µM]
71 | O=C(NCc1ccccn1)[C@@H]1[C@@H](CO)[C@@H]2Cn3c(ccc(/C=C/c4ccccc4)c3=O)[C@H]1N2CC1CC1 | -8.79%
72 | CCc1cnc(N2[C@H](C#N)[C@H](c3ccc(C4=CCCC4)cc3)[C@@H]2CO)s1 | 1.6%
73 | O=C(COC(=O)Cn1cnc2ccccc2c1=O)NCc1ccccc1Cl | 0.405% [at 12.3 µM]
